Hit rate of the full screen: of about 5,500 compounds, about 2,000 (36%) were called active. Not shown: some 18% with an inconclusive outcome. Rule as the data show it: active = normalized growth mostly below about 0.91 (no sharp cut-off); inconclusive = no clear call, values can overlap the other calls; inactive = mostly above about 0.92. Some of the results follow.
Assay: chemical genetic growth profiling, strain panel (AID 1159580);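 also: tested at 20 µM; growth read once vehicle control cultures reached saturation at 30 °C; 1 = growth at the plate median or of vehicle wells; lower values mean less growth of the strain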
Conditions: S. cerevisiae deletion strains, growth OD

Measured: normalized growth

COc1c2ccccc2nc2occc12
inactive: locus YJR066W, strain TOR1, active compounds read low 0.894 | locus YKL009W, strain mrt4, active compounds read low 0.881 | locus YKL068W, active compounds read low 1.02 | locus YKL085W, strain MDH1 (second series), active compounds read low 0.984 | locus YKL085W, strain MDH1, active compounds read low 0.984 | locus YKL160W, strain elf1, active compounds read low 0.917 | locus YKR026C, strain gcn3, active compounds read low 0.982 | locus YKR091W, strain srl3, active compounds read low 0.969 | locus YLL026W, active compounds read low 0.974 | locus YLL041C, strain sdh2, active compounds read low 0.963 | locus YLR027C, strain aat2, active compounds read low 0.946 | locus YLR039C, strain RIC1, active compounds read low 0.925 | locus YLR058C, strain SHM2, active compounds read low 0.957 | locus YLR102C, strain apc9, active compounds read low 1 | locus YLR113W, strain HOG1, active compounds read low 0.872 | locus YLR221C, strain rsa3, active compounds read low 0.927 | locus YLR258W, strain gsy2, active compounds read low 0.938 | locus YLR262C, strain YPT6 (second series), active compounds read low 0.884 | locus YLR262C, strain YPT6, active compounds read low 1.04 | locus YLR268W, strain sec22, active compounds read low 0.896 | locus YLR342W, strain FKS1, active compounds read low 0.974 | locus YLR357W, strain rsc2, active compounds read low 1.04 | locus YLR370C, strain arc18, active compounds read low 0.967 | locus YLR384C, strain iki3, active compounds read low 0.981 | locus YML016C, strain PPZ1, active compounds read low 0.975 | locus YML120C, strain ndi1, active compounds read low 0.915 | locus YML124C, strain tub3, active compounds read low 0.978 | locus YMR078C, strain ctf18, active compounds read low 0.974 | locus YMR125W, strain sto1, active compounds read low 0.983 | locus YMR129W, active compounds read low 0.975 | locus YMR205C, strain PFK2, active compounds read low 0.938 | locus YMR223W, strain ubp8, active compounds read low 0.912 | locus YMR231W, strain pep5, active compounds read low 0.994 | locus YMR263W, strain SAP30, active compounds read low 0.952 | locus YMR307W, strain GAS1, active compounds read low 1.15 | locus YNL067W, strain RPL9B, active compounds read low 0.951 | locus YNL128W, strain TEP1, active compounds read low 0.952 | locus YNL153C, strain GIM3, active compounds read low 0.889 | locus YNL183C, strain NPR1, active compounds read low 0.865 | locus YNL209W, strain ssb2, active compounds read low 0.952 | locus YNL233W, strain BNI4, active compounds read low 0.888 | locus YNL250W, strain rad50, active compounds read low 0.963 | locus YNL271C, strain bni1, active compounds read low 0.985 | locus YNL298W, strain CLA4, active compounds read low 0.909 | locus YNL307C, strain MCK1, active compounds read low 0.908 | locus YNL322C, strain KRE1 (second series), active compounds read low 0.982 | locus YNR049C, strain mso1, active compounds read low 0.983 | locus YNR052C, strain pop2, active compounds read low 0.955 | locus YOL012C, strain htz1 1.22 | locus YOR061W, strain CKA2, active compounds read low 0.962 | locus YOR069W, strain VPS5, active compounds read low 0.985 | locus YOR070C, strain gyp1, active compounds read low 0.965 | locus YOR080W, strain dia2, active compounds read low 0.962 | locus YOR136W, strain idh2, active compounds read low 0.978 | locus YOR144C, strain elg1, active compounds read low 0.97 | locus YOR231W, strain MKK1, active compounds read low 0.861 | locus YOR265W, strain rbl2, active compounds read low 0.98 | locus YOR316C, strain cot1, active compounds read low 1.02 | locus YPL240C, strain hsp82, active compounds read low 0.973 | locus YPL256C, strain CLN2, active compounds read low 0.981 | locus YPR119W, strain clb2, active compounds read low 1 | locus YPR141C, strain kar3, active compounds read low 1.04 | locus YPR163C, strain tif3, active compounds read low 0.925 | locus YPR167C, strain met16, active compounds read low 0.953
active: locus YKR001C, strain vps1, active compounds read low 0.766 | locus YLL001W, strain dnm1, active compounds read low 0.872 | locus YLR320W, strain mms22, active compounds read low 0.871 | locus YLR330W, strain CHS5, active compounds read low 0.917 | locus YLR371W, strain rom2, active compounds read low 0.81 | locus YLR418C, strain cdc73, active compounds read low 0.744 | locus YML032C, strain rad52, active compounds read low 0.786 | locus YMR058W, strain fet3, active compounds read low 0.894 | locus YNL071W, strain lat1, active compounds read low 0.914 | locus YNL248C, strain rpa49, active compounds read low 0.75 | locus YOL147C, strain pex11, active compounds read low 0.924 | locus YOR001W, strain rrp6, active compounds read low 0.89 | locus YOR083W, strain WHI5, active compounds read low 0.852 | locus YOR106W, strain vam3, active compounds read low 0.824 | locus YOR184W, strain ser1, active compounds read low 0.855 | locus YOR270C, strain vph1, active compounds read low 0.73 | locus YOR290C, strain snf2, active compounds read low 0.858 | locus YPL051W, strain arl3, active compounds read low 0.892 | locus YPL078C, strain atp4, active compounds read low 0.842 | locus YPL106C, strain sse1, active compounds read low 0.826 | strain wtn01, active compounds read low 0.894
